According to PubChem BioAssay (NCI):
This is part of a sample that, as a whole, favours compounds with a hit. Of some 79,000 tested, about 15% had one in any assay. Active and inactive are the calls of the source. Rule as the data show it: active = growth inhibition above about 70%; inactive = the rest.

What was measured:
[1] = NCI Yeast Anticancer Drug Screen. Data for the rad50 strain (AID 155);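 also: 0% = growth of vehicle-only cultures of the same strain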; details: S. cerevisiae rad50 strain growth inhibition; at 50.0 µM; active compounds read high
Method in brief: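 A DNA repair-deficient yeast mutant serves as the test organism; compound-induced growth inhibition is calculated against vehicle-treated cells.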

[2] = NCI Yeast Anticancer Drug Screen. Data for the mec2-1 strain (AID 157); details: S. cerevisiae mec2-1 strain, at 50.0 µM, active compounds read high
Method in brief: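 Vehicle-treated cultures served as reference for growth inhibition of compound-exposed mec2-1 yeast.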

[3] = NCI Yeast Anticancer Drug Screen. Data for the sgs1 mgt1 strain (AID 161);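 also: 0% = growth of cultures given vehicle only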; details: S. cerevisiae sgs1 mgt1 strain, at 50.0 µM, active compounds read high
Method in brief: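 Inhibition of yeast growth, normalised to vehicle-treated controls, is reported for a strain bearing genetic alterations in DNA damage repair.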

[4] = NCI Yeast Anticancer Drug Screen. Data for the cln2 rad14 strain (AID 165);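 also: 0% = growth equal to vehicle treated cultures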; details: S. cerevisiae cln2 rad14 strain, at 50.0 µM, active compounds read high
Method in brief: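 Each compound was tested on cln2 rad14 yeast. Inhibition of growth was calculated against vehicle-exposed controls.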

[5] = NCI Yeast Anticancer Drug Screen. Data for the bub3 strain (AID 167); details: S. cerevisiae bub3 mutant strain, at 50.0 µM, active compounds read high
Method in brief: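 Inhibition values come from growth of compound-treated mutant yeast normalised to vehicle-treated controls.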

[6] = NCI Yeast Anticancer Drug Screen. Data for the mlh1 rad18 strain (AID 175); details: S. cerevisiae mlh1 rad18 strain growth inhibition; at 50.0 µM; active compounds read high
Method in brief: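 Vehicle-treated cultures served as the reference for growth inhibition in a yeast strain carrying DNA damage repair alterations exposed to each compound.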

Measured: growth inhibition

Cc1cc(C)n2c(-c3ccccc3)nnc2c1
inactive: [1] 19.1% | [2] -7.2% | [3] -20.2% | [4] -7.05% | [5] 8.05% | [6] -8.85%

Cc1cccc(NC(=O)Nc2ccccc2Cl)c1C
inactive: [1] 11.2% | [2] 5.15% | [3] 0.65% | [4] -3.65% | [5] -2.3% | [6] -9.45%

O=C(O)c1c(O)c(O)cc2ccccc12
inactive: [1] 24.1% | [2] -17.8% | [3] -13.4% | [4] -51.5% | [5] 25.6% | [6] 23.4%

CCOC(C)C(=O)C=O (stereo not given)
inactive: [1] -17.9% | [2] -13.6% | [3] -17.2% | [4] -4.55% | [5] -13.4% | [6] -8.4%

Cc1cc(N(CCC#N)CCC#N)ccc1/C=C1N=C(/C=C\c2ccccc2)OC\1=O
inactive: [1] 5.5% | [2] -8.5% | [3] 5.5% | [4] 12.2% | [5] 10.3% | [6] 5.3%

CCN(CC)c1cc2c(cc1Br)-c1ccccc1C2=O
inactive: [1] 4% | [2] -2.9% | [3] 5.7% | [4] 52.2% | [5] 7.95% | [6] 36%

C[P+](Cc1ccc([N+](=O)[O-])cc1)(c1ccccc1)c1ccccc1
inactive: [1] -2.85% | [2] -19.1% | [3] -3.15% | [4] -1.7% | [5] -9.8% | [6] -7.15%

O=c1/c(=C/c2ccc(Cl)cc2Cl)sc2nc3ccccc3n12
inactive: [1] 4.1% | [2] -23.4% | [3] -0.15% | [4] -12.8% | [5] -22.5% | [6] -7.45%

S=C(Nc1cccc2ccccc12)N1CCCCC1
inactive: [1] 51.7% | [2] 39% | [3] 50.7% | [4] 18.1% | [5] 61% | [6] 35.7%

CCCCOC(=O)NC(=O)c1cc2ccc(N(CC)CC)cc2oc1=O
inactive: [1] -10.5% | [2] 3.5% | [3] 8.7% | [4] 3.4% | [5] 5.4% | [6] 4.2%

CN1c2ccccc2N(C)C2C1N(C)c1ccccc1N2C (stereo not given)
inactive: [1] -38.9% | [2] -28.4% | [3] -12.4% | [4] -1.8% | [5] -19.9% | [6] -36.1%

CC(/C=C/c1ccccc1)=N\N=C(C)\C=C\c1ccccc1
inactive: [1] 0.45% | [2] -20.2% | [3] -31.4% | [4] 20.9% | [5] -37.8% | [6] -23.4%

Cc1ccc(Oc2ccc(C(=O)c3cccc(C(=O)c4ccc(Oc5ccc(C)cc5)cc4)n3)cc2)cc1
inactive: [1] -18.6% | [2] 2.05% | [3] -38.2% | [4] -28.2% | [5] -15.3% | [6] -24.9%

Cc1ccccc1NC(=O)c1ccccc1Cl
inactive: [1] -19.3% | [2] -18.6% | [3] -6.9% | [4] -31.8% | [5] -19.1% | [6] -25.6%

CCCCCCCCOC(=O)Nc1cccc2ccccc12
inactive: [1] -12.8% | [2] -11.2% | [3] -2.6% | [4] -39.7% | [5] -4.35% | [6] -9.2%

CCOC(=O)c1nc2ccc(C(F)(F)F)cc2nc1Nc1cc(OC)c(OC)c(OC)c1
inactive: [1] -33.4% | [2] -17.4% | [3] -30.8% | [4] 2.85% | [5] -13.6% | [6] -11.1%

O=C(O)c1ccccc1-c1ccccc1C(=O)O
inactive: [1] -3.95% | [2] -9.6% | [3] -10.9% | [4] -41.2% | [5] -1.8% | [6] 9%

O=C1C2Nc3ccccc3N=C2OC1c1ccc(Cl)c(Cl)c1 (stereo not given)
inactive: [1] 10.1% | [2] -5.35% | [3] 15.7% | [4] 7% | [5] -4.8% | [6] 24.6%

C[N+](C)(C)c1ccc(C(=O)[O-])cc1
inactive: [1] 3.55% | [2] 18.8% | [3] -0.4% | [4] 0.55% | [5] 16% | [6] 8.1%

COC(=O)c1cc(-c2cccnc2)[nH]c(=O)c1C#N
inactive: [1] -5.4% | [2] -36.6% | [3] -39.9% | [4] -15.7% | [5] -9.7% | [6] -14.2%
